This note sets out measurements from PubChem BioAssay (EPA / NIEHS).

The target in assay [1] is Cellular tumor antigen p53 (Homo sapiens) (UniProt P04637). The assay can be described thus: TOX21_p53_BLA_p2_ratio: Tox21 HCT-116 p53 Agonism Beta-lactamase Assay, Ratio, Phase 2 (AID 2283592). Summed up:
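In this cell-based reporter format, HCT116 cells were dosed with chemicals delivered from DMSO by 217-fold dilution and incubated 16 h at 37C. Emission at 460 and 530 nm after 2 h CCF4-AM loading provided the ratio, fitted upward versus DMSO.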

Assay [2] in a line: TOX21_p53_BLA_p3_viability: Viability Assessment in the Tox21 HCT-116 p53 Agonism Beta-lactamase Assay, Phase 3 (AID 2283593).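 Also: cells exposed to compound for 16 h before reading.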 The method, boiled down: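 HCT116 cells, 4000/well, dosed 5 h after plating by pin transfer (217-fold dilution from DMSO stock) and incubated 16 h at 37C, 5% CO2. Viability read as ATP luminescence with CellTiter-Glo after 30 min at room temperature.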

The target of assay [3] is Cellular tumor antigen p53 (Homo sapiens) (UniProt P04637). The assay can be described thus: TOX21_p53_BLA_p3_ratio: Tox21 HCT-116 p53 Agonism Beta-lactamase Assay, Ratio, Phase 3 (AID 2283596). Summed up: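 HCT116 p53-bla cells (4000/well) given compound in DMSO (217-fold dilution) after 5 h, incubated 16 h at 37C. CCF4-AM substrate 2 h at room temperature; 460/530 nm emission ratio, gain fitted against DMSO.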

Assay [4] in a line: TOX21_p53_BLA_p4_viability: Viability Assessment in the Tox21 HCT-116 p53 Agonism Beta-lactamase Assay, Phase 4 (AID 2283597).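 Also: hits lower the luminescence signal meaning cytotoxicity.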 Summed up:
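We seeded HCT116 p53 reporter cells at 4000/well and waited 5 h. We then added compounds in DMSO at a 217-fold dilution and incubated for 16 h. Viability was read as CellTiter-Glo luminescence after 30 min at RT.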

Assay [5] can be described thus: TOX21_p53_BLA_p5_viability: Viability Assessment in the Tox21 HCT-116 p53 Agonism Beta-lactamase Assay, Phase 5 (AID 2283600). The method, boiled down: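 Compounds, pinned from DMSO at 217-fold dilution, were left on the cells for 16 h. The viability endpoint was ATP content measured by CellTiter-Glo luminescence, where falling signal reflects cytotoxicity.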
Assay [6] addresses Cellular tumor antigen p53 (Homo sapiens) (UniProt P04637). The assay can be described thus: TOX21_p53_BLA_p5_ratio: Tox21 HCT-116 p53 Agonism Beta-lactamase Assay, Ratio, Phase 5 (AID 2283599). Summed up:
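HCT-116 p53-bla cells (4000/well) plated 5 h, dosed with compound (217-fold DMSO dilution) for 16 h at 37 C; CCF4-AM substrate 2 h at room temperature. Activity is the 460/530 nm emission ratio (405 nm excitation), fitted in gain-of-signal direction versus DMSO.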

Assay [7] shares this target. Put plainly: TOX21_p53_BLA_p4_ratio: Tox21 HCT-116 p53 Agonism Beta-lactamase Assay, Ratio, Phase 4 (AID 2283601). Summed up: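 HCT-116 p53 beta-lactamase reporter cells (4000/well) preincubated 5 h, then compound (217-fold dilution of DMSO stock) for 16 h at 37C. CCF4-AM substrate added 2 h at room temperature; 460/530 nm emission ratio fitted upward versus DMSO.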

Assay [8] in a line: Tanguay_ZF_120hpf_MORT_legacy: (Legacy) Oregon State University Tanguay Lab 120 Hour Post-fertilization zebrafish Assay for Mortality (AID 2283633). The method, boiled down: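 Brightfield scoring of embryo death (binary) at 24 and 120 hpf; static exposure 6–120 hpf, 28C, sealed and foil-covered. Pronase-dechorionated 5D wild-type larvae, single embryo per well. DMSO 0.64% v/v; trimethyltin chloride 5uM positive control.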

The nature of assay [9]: Tanguay_ZF_120hpf_YSE_legacy: (Legacy) Oregon State University Tanguay Lab 120 Hour Post-fertilization zebrafish Assay for Yolk Sac Edema (AID 2283634).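 As to AC50: actives raise the incidence of yolk sac edema above the DMSO baseline.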 The method, boiled down:
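Binary brightfield scoring of yolk sac edema at 120 hpf; DMSO baseline, gain-of-signal fitting. Dechorionated 5D larvae, one per well, static exposure 6–120 hpf, 28C, 0.64% DMSO. Dead embryos not scored.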

The nature of assay [10]: TOX21_p53_BLA_p2_viability: Viability Assessment in the Tox21 HCT-116 p53 Agonism Beta-lactamase Assay, Phase 2 (AID 2283591).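 Also: compound exposure lasted 16 h at 37 °C; actives lower the ATP signal meaning cytotoxicity.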 Summed up:
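HCT116 p53-bla cells, 4000/well, dosed after 5 h plating (217-fold dilution of DMSO stocks) and incubated 16 h at 37C. Viability taken as cellular ATP by CellTiter-Glo luminescence after 30 min RT; signal loss marks cytotoxicity.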

Several values for one entry are separate records, joined by “and”; a condition that tells them apart may be missing. Equal values may be shown once. Results filed as inconclusive are left out. The source holds several records for some structures; these can differ, active in one and inactive in another. Activity calls are given as the source filed them. The calls were made as follows: active = hit-call score of the fitted dose curve at least 0.9, where 1 is the maximum; inconclusive = response in the unintended direction; inactive = score below 0.9.

Cellular tumor antigen p53 (Homo sapiens), sequence (P04637 whole entry, looked up): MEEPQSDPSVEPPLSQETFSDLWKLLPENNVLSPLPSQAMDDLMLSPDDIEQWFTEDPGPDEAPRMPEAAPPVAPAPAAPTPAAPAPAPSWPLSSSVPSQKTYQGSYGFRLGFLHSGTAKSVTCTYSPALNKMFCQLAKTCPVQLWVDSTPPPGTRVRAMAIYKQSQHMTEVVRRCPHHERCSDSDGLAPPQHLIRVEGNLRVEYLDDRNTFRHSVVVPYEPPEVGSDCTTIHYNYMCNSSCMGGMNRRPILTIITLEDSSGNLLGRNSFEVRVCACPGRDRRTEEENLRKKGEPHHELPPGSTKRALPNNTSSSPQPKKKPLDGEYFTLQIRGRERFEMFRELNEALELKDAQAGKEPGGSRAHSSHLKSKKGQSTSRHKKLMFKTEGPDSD

As for `O=S(=O)(c1ccc(O)cc1)c1ccc(O)cc1`, the result in assay [1], in [2], in assay [3], in assay [4] and in assay [5] was inactive.

For the compound `CCOC(=O)c1ccccc1C(=O)OCC`, the result in [1], in assay [2], in assay [3], in assay [4], in assay [6] and in assay [7] was inactive. Also, the compound was classed as inactive in [8] and in [9].

Consider `CCOP(=S)(OCC)SCn1nnc2ccccc2c1=O`, for which the outcome in [1], in assay [2], in assay [3], in [4], in [6] and in assay [5] was inactive. Further, the result in assay [7] was inactive.

`CCOc1ccc(C(C)(C)COCc2cccc(Oc3ccccc3)c2)cc1`: the compound was called inactive in assay [10], in assay [2], in assay [5], in assay [7], in [8] and in assay [9].

As to `CCCCN(CCCC)N=O`, the result in [1], in assay [2], in assay [3], in [4], in assay [6] and in assay [5] was inactive. Further, the outcome in assay [7], in assay [8] and in assay [9] was inactive.

In the case of `CC1(C)CN=C(NN=C(/C=C/c2ccc(C(F)(F)F)cc2)/C=C/c2ccc(C(F)(F)F)cc2)NC1`, the AC50 in assay [1] is 20.6 µM (active); in assay [2] it was 31.6 µM (active); in assay [3], 39.5 µM (active); in [6], 44.7 µM (active); in [5] it was 46.1 µM (active). Also, the outcome in [4] and in [7] was inactive.

As to `c1ccc2c(c1)sc1ccccc12`, the result in [1], in [2], in assay [3], in [4], in assay [6] and in [5] was inactive. Besides, the outcome in assay [7] was inactive.

As to `c1ccc2c(c1)Nc1ccccc1S2`, the outcome in assay [1], in assay [2], in [3], in assay [4], in [6] and in [5] was inactive. The result in assay [7], in assay [8] and in assay [9] was inactive.

For the compound `O=c1ssc(Cl)c1Cl`, the outcome in assay [1], in assay [5] and in assay [7] was inactive. Moreover, the values for the AC50 in assay [2] and in [3] were 73.7 µM (active) and 61.2 µM (active), respectively.

Consider `CO/N=C(/C(=O)OC)c1ccccc1COc1ccccc1C`, for which the compound was called inactive in assay [10], in [2], in assay [3], in assay [4], in assay [6] and in assay [5]. Further, in assay [7], the result was inactive. For the same compound, the AC50 in assay [1] was 27.1 µM (active).

For the compound `COC(N)=O`, the outcome in assay [1], in [2], in assay [4], in assay [6] and in assay [7] was inactive.

For the compound `COP(=O)(O)OC`, the outcome in assay [1], in assay [2], in assay [3] and in assay [7] was inactive. In addition, the AC50 in [5] is 85.6 µM (active).

In the case of `FC(F)(F)c1ccc(Cl)cc1`, the outcome in [1], in assay [2], in assay [3], in assay [6] and in assay [7] was inactive.

For the compound `CCC(C)(C)c1ccc(O)cc1`, the result in assay [1], in assay [2], in [3], in assay [4], in [6] and in assay [5] was inactive. In addition, the result in [7] and in assay [8] was inactive. For the same compound, the AC50 in assay [9] was 51.1 µM (active).

For the compound `CCCCN(CC)C(=O)SCCC`, the outcome in assay [1], in assay [2], in [3], in assay [4], in assay [6] and in assay [5] was inactive. Moreover, the result in assay [7] was inactive.

For `O=[N+]([O-])c1ccccc1`, the result in assay [1], in assay [2], in assay [3], in [4], in assay [6] and in assay [5] was inactive. Besides, the result in assay [7], in assay [8] and in assay [9] was inactive.

In the case of `Cc1ccc2c(c1N)C(=O)c1ccccc1C2=O`, the outcome in assay [1], in assay [2], in assay [3], in assay [4], in assay [6] and in assay [5] was inactive. In addition, the result in [7] was inactive.

For the compound `OCC1CO1` (stereo unspecified), the outcome in assay [1], in [2], in [3], in assay [4], in assay [6] and in assay [5] was inactive. Moreover, the outcome in assay [7], in [8] and in [9] was inactive.

As to `CCOS(=O)(=O)OCC`, the compound was called inactive in [10], in assay [1], in [2], in assay [3], in assay [4] and in assay [6]. Also, the call in assay [5], in assay [7], in assay [8] and in assay [9] was inactive.

In the case of `CCOP(=S)(NC(C)C)Oc1ccccc1C(=O)OC(C)C` (stereo unspecified), the outcome in assay [1], in [2], in assay [6], in assay [5] and in assay [7] was inactive. In addition, the AC50 in assay [4] was 33.5 µM (active).

Turning to `C=C(C)C(=O)OCC1CO1` (stereo unspecified), the result in assay [1], in assay [2], in assay [3], in assay [4], in assay [6] and in [5] was inactive. Also, in assay [7], the result was inactive.

`O=P(OCC(Br)CBr)(OCC(Br)CBr)OCC(Br)CBr` (stereo unspecified): the AC50 in assay [1] is 80.2 µM (active); in assay [3], 75.3 µM (active) and 86.9 µM (active); in assay [6], 66.9 µM (active) and 74.7 µM (active); in [7], 75.7 µM (active) and 73.6 µM (active). Moreover, the outcome in assay [1], in assay [2], in assay [4] and in assay [5] was inactive.

As for `O=NN1CCCC1`, the result in [1], in [2], in assay [3], in assay [6], in assay [5] and in assay [7] was inactive.

For `CCN(CC)C1CCCCC1`, the result in assay [1], in assay [2], in [3], in assay [6], in [5] and in [7] was inactive.

As to `[N-]=[N+]=[N-]`, the outcome in [1], in assay [2], in assay [3], in assay [4], in assay [6] and in assay [5] was inactive. Further, the result in [7], in assay [8] and in assay [9] was inactive.

Take `O=S1(=O)OCC2C(CO1)C1(Cl)C(Cl)=C(Cl)C2(Cl)C1(Cl)Cl` (stereo unspecified): the result in assay [1], in [2], in assay [3], in [4], in assay [6] and in [5] was inactive. Further, the result in [7] was inactive.

Turning to `CC(C)Nc1ccc(Nc2ccccc2)cc1`, the AC50 in assay [1] was 14.6 µM (active) and 23.1 µM (active); in assay [3], 66.1 µM (active) and 76.4 µM (active) and 31.5 µM (active); in assay [4], 46.1 µM (active) and 45.9 µM (active) and 19.2 µM (active); in assay [6], 66.4 µM (active) and 78.4 µM (active) and 24 µM (active); in [7], 14.9 µM (active). For the same compound, the outcome in [1], in [2], in assay [5] and in [7] was inactive.

On to `Cc1ccc(N)cc1N`, for which the result in assay [1], in [2], in assay [3], in assay [6], in assay [5] and in assay [7] was inactive. The result in assay [8] was inactive. The AC50 in [7] is 14.7 µM (active).

In the case of `C/C(=N\NC(=O)Nc1cc(F)cc(F)c1)c1ncccc1C(=O)O`, the outcome in [1], in assay [2], in assay [3] and in assay [5] was inactive.

In the case of `CC(C)(C)OOC(C)(C)C`, the result in assay [1], in assay [2], in assay [3], in assay [4], in [6] and in assay [5] was inactive. In addition, the result in assay [7], in assay [8] and in assay [9] was inactive.

Usually AC50 stands for the concentration giving half of the maximal activity seen.
